Experimental data published in publication PMC9838217, “Structure of SALL4 zinc finger domain reveals link between AT-rich DNA binding and Okihiro syndrome”.
Where a chain is given by its changes, count along the chain named.

Each sequence was assayed against T1, SALL4 ZFC4 WT (HT-SELEX) (Mus musculus, UniProt Q8BX22 870-940) (assay: HT-SELEX; high values mean tight binding). Conditions: protein: recombinant; vector His6-GST; dsDNA, one strand shown.
T1 sequence: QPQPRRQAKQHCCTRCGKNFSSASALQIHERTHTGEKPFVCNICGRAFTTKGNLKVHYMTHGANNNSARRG
Method in brief: (§1)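 In triplicate selections of up to 6 cycles, purified recombinant mouse SALL4 zinc finger cluster 4 (residues 870–940, 1 µg) was incubated 10 min at room temperature with library DNA (1.5 µg, then 200 ng) in 100 µl of 10 mM Tris–HCl pH 7.5, 50 mM NaCl, poly(dI-dC) and DTT, and complexes were captured on Ni2+ beads, washed and PCR-amplified. Sequencing was done on MiSeq with scanning for 6-mers. The binding signal is each canonical k-mer's read fraction, reported as fold change against the initial random library.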
Work on ACTACG yielded a binding signal of 0.659 ± 0.026 fold-change vs cycle 0. ATCGCA was tested, and the binding signal was 0.515 ± 0.00556 fold-change vs cycle 0. With TGTAAA the binding signal was 1.93 ± 0.102 fold-change vs cycle 0. GAGTGC was tested, and the binding signal was 0.332 ± 0.0145 fold-change vs cycle 0. Work on ATGAAA yielded a binding signal of 2.91 ± 0.152 fold-change vs cycle 0. For ATGTCG, the binding signal was 0.521 ± 0.0491 fold-change vs cycle 0. Sequence TGAACA has a binding signal of 1.29 ± 0.0296 fold-change vs cycle 0. For AATCTG, the binding signal was 1.22 ± 0.0563 fold-change vs cycle 0. With ACCTCG the binding signal was 0.423 ± 0.0256 fold-change vs cycle 0. Sequence AGGAGG has a binding signal of 0.615 ± 0.0373 fold-change vs cycle 0. ACGCTA gave a binding signal of 0.566 ± 0.0296 fold-change vs cycle 0. With ACACCG the binding signal was 0.325 ± 0.0278 fold-change vs cycle 0. GAGTCA showed a binding signal of 0.822 ± 0.0312 fold-change vs cycle 0. In the case of ATAGAC, the binding signal is reported as 1.2 ± 0.024 fold-change vs cycle 0. AAGAGT showed a binding signal of 1.418 ± 0.0105 fold-change vs cycle 0. Work on GGATTA yielded a binding signal of 1.49 ± 0.0733 fold-change vs cycle 0. In the case of CCTAAC, the binding signal is reported as 0.883 ± 0.0279 fold-change vs cycle 0. In the case of AAACAG, the binding signal is reported as 1.101 ± 0.00341 fold-change vs cycle 0. With AGTAGC the binding signal was 0.643 ± 0.0074 fold-change vs cycle 0. For CTATAC, the binding signal was 1.32 ± 0.0145 fold-change vs cycle 0. Sequence AGAGAG has a binding signal of 0.922 ± 0.0426 fold-change vs cycle 0. In the case of AGCAGA, the binding signal is reported as 0.694 ± 0.0089 fold-change vs cycle 0. In the case of CAAGTG, the binding signal is reported as 0.7915 ± 0.00346 fold-change vs cycle 0. TATATA was tested, and the binding signal was 5.68 ± 0.781 fold-change vs cycle 0. For ACCTAG, the binding signal was 0.875 ± 0.0697 fold-change vs cycle 0. AGCAAC was tested, and the binding signal was 0.642 ± 0.0202 fold-change vs cycle 0. CAATTC showed a binding signal of 1.19 ± 0.016 fold-change vs cycle 0. For AGTAGA, the binding signal was 1.33 ± 0.0604 fold-change vs cycle 0. ATAGAA was tested, and the binding signal was 2.33 ± 0.17 fold-change vs cycle 0. With AAGTAT the binding signal was 2.21 ± 0.135 fold-change vs cycle 0. Sequence CCTCCC has a binding signal of 0.317 ± 0.0293 fold-change vs cycle 0. For ACTTGG, the binding signal was 0.787 ± 0.0269 fold-change vs cycle 0. In the case of GGTGAC, the binding signal is reported as 0.454 ± 0.0238 fold-change vs cycle 0. In the case of AGAGTG, the binding signal is reported as 0.822 ± 0.0341 fold-change vs cycle 0. ACAAGC was tested, and the binding signal was 0.616 ± 0.0453 fold-change vs cycle 0. With ATCCCA the binding signal was 0.89 ± 0.0366 fold-change vs cycle 0. For AGATCC, the binding signal was 0.821 ± 0.0254 fold-change vs cycle 0. ATAGAT was tested, and the binding signal was 2.3 ± 0.159 fold-change vs cycle 0. Work on CTGGAC yielded a binding signal of 0.396 ± 0.0407 fold-change vs cycle 0. In the case of ACGGGA, the binding signal is reported as 0.422 ± 0.0189 fold-change vs cycle 0.

The sequences below were run against T2, SALL4 ZFC4 R900W (HT-SELEX) (Mus musculus, UniProt Q8BX22 870-940, R900W) (assay: HT-SELEX; high values mean tight binding). Conditions: protein: recombinant; vector His6-GST; dsDNA, one strand shown.
T2 sequence: T1 sequence with R31W
Method in brief: as §1
With ACTACG the binding signal was 0.728 ± 0.025 fold-change vs cycle 0. ATCGCA was tested, and the binding signal was 0.522 ± 0.0161 fold-change vs cycle 0. TGTAAA showed a binding signal of 1.92 ± 0.0908 fold-change vs cycle 0. With GAGTGC the binding signal was 0.398 ± 0.019 fold-change vs cycle 0. With ATGAAA the binding signal was 1.98 ± 0.0876 fold-change vs cycle 0. ATGTCG was tested, and the binding signal was 0.603 ± 0.00997 fold-change vs cycle 0. TGAACA was tested, and the binding signal was 1.4 ± 0.0577 fold-change vs cycle 0. AATCTG gave a binding signal of 1.28 ± 0.0883 fold-change vs cycle 0. ACCTCG gave a binding signal of 0.498 ± 0.00774 fold-change vs cycle 0. AGGAGG showed a binding signal of 0.701 ± 0.0545 fold-change vs cycle 0. In the case of ACGCTA, the binding signal is reported as 0.638 ± 0.0194 fold-change vs cycle 0. Work on ACACCG yielded a binding signal of 0.384 ± 0.0241 fold-change vs cycle 0. Work on GAGTCA yielded a binding signal of 0.955 ± 0.0308 fold-change vs cycle 0. ATAGAC gave a binding signal of 1.29 ± 0.0416 fold-change vs cycle 0. AAGAGT was tested, and the binding signal was 1.59 ± 0.0431 fold-change vs cycle 0. Work on GGATTA yielded a binding signal of 1.47 ± 0.0516 fold-change vs cycle 0. In the case of CCTAAC, the binding signal is reported as 0.976 ± 0.0147 fold-change vs cycle 0. AAACAG was tested, and the binding signal was 1.27 ± 0.0528 fold-change vs cycle 0. With AGTAGC the binding signal was 0.756 ± 0.0367 fold-change vs cycle 0. CTATAC gave a binding signal of 1.46 ± 0.0569 fold-change vs cycle 0.
